According to the supplement of paper PMC7411054:
Structures can show the parent of a compound that is named as a salt.

The molecules below were run on WPMY1-ACTB-RAB5A (assay: lowest phenotypically active concentration; higher = less potent). Conditions: treatment time: 24 h.
In short: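 The reporter lines, fifteen in total and built by gene editing in A549, HepG2 and WPMY1 cells, used BFP for segmentation alongside GFP and RFP/FusionRed markers. Each was treated at 0.3, 1, 3 or 9 µM for 24 h in four wells and then imaged live, with live-cell features normalised to solvent control wells. Deviation meant ≥3 of 4 wells beyond the 95th percentile of control Euclidean distances; reproducibility meant a median replicate Pearson correlation above the 95th percentile of non-replicates. Only conditions meeting both were scored as phenotypically active.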

Row | SMILES | lowest phenotypically active concentration
1 | CC[C@H]1CN2CC[C@H]1C[C@@H]2[C@@H](O)c1ccnc2ccc(OC)cc12 [Hydroquinidine HCl] | 9 µM
2 | C[C@@]1(CO)[C@H](O)CC[C@@]2(C)[C@H]1CC[C@H]1C[C@@H]3C[C@@]12CC[C@]3(O)CO [Aphidicolin] | ≤ 0.3 µM
3 | COC(=O)[C@@]1(O)C[C@H]2O[C@]1(C)n1c3ccccc3c3c4c(c5c6ccccc6n2c5c31)C(=O)NC4 | ≤ 0.3 µM
4 | COc1ccc(N(C(=O)Oc2c(C)cccc2C)c2ccnc(Nc3ccc(N4CCN(C)CC4)cc3)n2)c(OC)c1 | 1 µM
5 | CC(C)[C@@]1(NC(=O)[C@@H]2C[C@@H]3c4cccc5[nH]cc(c45)C[C@H]3N(C)C2)O[C@@]2(O)[C@@H]3CCCN3C(=O)[C@H](Cc3ccccc3)N2C1=O [Dihydroergocristine mesylate] | 9 µM
6 | C[C@]12CC[C@H]3[C@@H](CC[C@]4(O)C[C@@H](O)CC[C@]34C=O)[C@@]1(O)CC[C@@H]2C1=CC(=O)OC1 [Strophanthidin] | ≤ 0.3 µM
7 | C=C1[C@@H](O)C2C=CC[C@H](C)C(=O)[C@](C)(O)C=C[C@@H](OC(C)=O)[C@]23C(=O)N[C@H](Cc2ccccc2)[C@@H]3[C@@H]1C (stereo not given in full) [Cytochalasin D] | ≤ 0.3 µM
8 | COc1ccc(C[C@H]2NC[C@H](O)[C@H]2OC(C)=O)cc1 [Anisomycin] | ≤ 0.3 µM
9 | C[C@@H]1CC[C@H]2[C@@H](C)C(=O)O[C@@H]3O[C@@]4(C)CC[C@@H]1[C@]32OO4 [Artemisinin] | ≤ 0.3 µM
10 | O=C1NC(=O)c2c1c1c3ccccc3n3c1c1c2c2ccccc2n1C1CCC3O1 | 3 µM
11 | Cc1sc2c(c1C)C(c1ccc(Cl)cc1)=N[C@@H](CC(=O)OC(C)(C)C)c1nnc(C)n1-2 | ≤ 0.3 µM
12 | C[C@@]12C(=O)OC(=O)[C@]1(C)[C@H]1CC[C@@H]2O1 [Cantharidin] | 3 µM
13 | COc1cc2c(c(OC)c1OC)-c1ccc(OC)c(=O)cc1[C@@H](NC(C)=O)CC2 [colchicine] | ≤ 0.3 µM
14 | N#CC(C#N)=NNc1cccc(Cl)c1 | 9 µM
15 | CCN1CCN(C(=O)Cc2ccc(Nc3ncc(F)c(Nc4ccc(C(=O)Nc5ccccc5Cl)cc4)n3)cc2)CC1 | 1 µM
16 | O=C(NCCN1CCC2(CC1)C(=O)NCN2c1cccc(F)c1)c1ccc(F)c(F)c1 [ML 298 hydrochloride] | 9 µM
17 | CCn1cnc2c(Nc3cccc(Cl)c3)nc(N[C@H]3CCCC[C@H]3N)nc21 | 3 µM
18 | O=C(Nc1ccncc1)C(=O)c1cn(Cc2ccc(Cl)cc2)c2ccccc12 [Indibulin] | ≤ 0.3 µM
19 | CC[C@@H](C(=O)[C@@H](C)[C@@H](O)[C@H](C)[C@@H]1O[C@@H]([C@@H](CC)C(=O)O)CC[C@@H]1C)[C@H]1O[C@]2(C=C[C@@H](O)[C@]3(CC[C@@](C)([C@H]4CC[C@](O)(CC)[C@H](C)O4)O3)O2)[C@H](C)C[C@@H]1C [Salinomycin Sodium] | ≤ 0.3 µM
20 | CN1C[C@H](C(=O)N[C@]2(C)O[C@@]3(O)[C@@H]4CCCN4C(=O)[C@H](Cc4ccccc4)N3C2=O)C=C2c3cccc4[nH]cc(c34)C[C@H]21 [ergotamine] | 3 µM
21 | C[C@H](CCC(=O)O)C[C@H](C)C[C@H](C)C(=O)/C=C(\O)[C@H](C)C[C@H](C)C/C=C/[C@@H](C)[C@@H](O)[C@@H](C)[C@@H](O)C[C@@H]1CC[C@@](C)([C@H]2CC[C@@](C)([C@@H](C)O)O2)O1 [Ionomycin free acid] | 3 µM
22 | N#CC(C#N)=NNc1ccc(OC(F)(F)F)cc1 | 3 µM
23 | COC1=CC(C)=C[C@@H](C)[C@@H](O)[C@@H](C)CC(C)=CC=C[C@H](OC)[C@@H]([C@@H](C)[C@@H](O)[C@H](C)[C@@]2(O)C[C@@H](O)[C@H](C)[C@@H](C(C)C)O2)OC1=O [Bafilomycin A1] | 1 µM
24 | COc1cc([C@@H]2c3cc4c(cc3[C@H](O)[C@H]3COC(=O)[C@H]23)OCO4)cc(OC)c1OC [Podophyllotoxin] | ≤ 0.3 µM
25 | CC[C@]12C=CCN3CC[C@]4(C(=C(C(=O)OC)C1)Nc1ccccc14)[C@@H]32 [Tabersonine dichlorhydrate] | 9 µM
